Rows were chosen to be rich in hits. Some 14% of all compounds tested hit in one or more screens of this group.
Pf growth 96h – P. falciparum growth inhibition at 96 hours; Potency, µM (titrated, usually from 28.7 µM), without a hit: at the highest dose activity change, negative = inhibition, usual class: inhibitors; 320,000 compounds, 6.9% hits; P. falciparum luciferase reporter growth, 96 h; further: potency means the concentration at half of the fitted maximal effect
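P. falciparum expressing integrated firefly luciferase grown in erythrocytes (2% hematocrit, 0.05% parasitemia final) with compounds for 96 hours at 37 C, 5% CO2. Growth inhibition read as loss of luminescence after adding luciferase detection reagent.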
HCMV inh – inhibitors of human cytomegalovirus. HFF cells, HCMV-luciferase reporter, 72 h; hits give low values. activity change, negative = inhibition, % at 57.5 µM. 410,000 compounds, 4.5% hits. AID 1259415; in the data active means activity change below about -60%; inconclusive means no clear call, values can overlap the other calls; inactive means above about -39%
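Screen run at 2 compound doses on HFFs infected with reporter HCMV, MOI 1 PFU/cell. Luciferase activity from cell lysates at 72 h post infection gave inhibition relative to buffer-only and Salinomycin wells.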
Sm TGR inh – S. mansoni TGR enzyme inhibition; purified TGR, DTNB reduction, TNB absorbance 405 nm; AID 485364; Potency, µM (titrated, usually from 114 µM), without a hit: at the highest dose activity change, negative = inhibition, hits mostly inhibitors; Q962Y6; 360,000 compounds, 3% hits; further: potency means the concentration at half of the fitted maximal effect; nearly all actives have a fitted effect of over 60% in size
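TGR 20 nM + NADPH 100 uM (dispensed conc.), cpd preinc 15 min RT; start with NADPH (500 uM addition) then DTNB (15 mM addition). Kinetic TNB absorbance, 405 nm filter. Four-parameter Hill fit across titration.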
Pf growth 48h – inhibits P. falciparum growth in the first generation, 48 h; P. falciparum luciferase growth in erythrocytes, 48 h; Potency, µM (highest dose often 28.7 µM), for the others: top-dose activity change, negative = inhibition, actives largely listed as inhibitors; 310,000 compounds, 5.9% hits; AID 504832; further: potency means the concentration at half of the fitted maximal effect
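Here the parasites carry a stable luciferase gene and grow inside erythrocytes in Albumax-based RPMI medium with compound for one erythrocytic cycle. Activity is scored as loss of luminescent signal.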
FBPA Giardia inh – blocks Giardia fructose-bisphosphate aldolase activity | A8B2U2 | purified Giardia FBPA | Potency, µM (top dose mostly 59.6 µM), without a hit: at the highest dose activity, negative = inhibition, actives largely listed as inhibitors | 290,000 compounds, 0.71% hits | AID 2451; further: potency means the concentration at half of the fitted maximal effect; nearly all actives have a fitted effect of over 55% in size
Target sequence (A8B2U2 whole entry, looked up): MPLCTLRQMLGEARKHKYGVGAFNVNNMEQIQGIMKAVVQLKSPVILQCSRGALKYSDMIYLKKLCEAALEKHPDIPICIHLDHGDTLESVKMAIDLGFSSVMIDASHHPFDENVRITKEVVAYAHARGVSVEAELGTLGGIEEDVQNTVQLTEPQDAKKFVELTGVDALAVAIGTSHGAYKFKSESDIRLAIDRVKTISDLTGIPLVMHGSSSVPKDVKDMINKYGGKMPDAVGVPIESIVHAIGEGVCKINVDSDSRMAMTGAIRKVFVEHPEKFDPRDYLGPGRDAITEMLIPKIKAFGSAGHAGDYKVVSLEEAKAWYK
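40 nM FBPA preincubated 10 min at RT with compound (up to 57.5 uM final), then substrate plus GAPDH/TPI/NAD/arsenate coupling and diaphorase/resazurin added. Fluorescence read after 20 min at RT, 525/598 nm.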
An asterisk follows results filed as active; ? = inconclusive; . = no result given; ! = not active in a repeat; [ ] = dose if it differs, or a comment. Unless noted, the call rests on the fitted dose curve; in most records, active means well fitted curve in the direction sought with a large enough effect; inconclusive means small, poorly fitted or top-dose-only effect, or another doubt; inactive means no such curve, though single readings can be large; an effect the other way counts as inactive or inconclusive. On the % scale 0 is the no-effect control and ±100 the full control effect.

SMILES	Pf growth 96h	HCMV inh	Sm TGR inh	Pf growth 48h	FBPA Giardia inh
Cc1nn(C)c2c1c(C(F)(F)F)cc(=O)n2CC(=O)N1CCCCC1C (centres undefined)	.	-7	-7%	.	.
CCCCNC(=O)c1nc2cc(C)c(C)cc2nc1-c1cccc(C(F)(F)F)c1	.	-94*	.	.	.
CN(C)CCNS(=O)(=O)c1ccc(N2CCc3ccccc32)c([N+](=O)[O-])c1	?	-13	-17%	?	?
CN(C)CCCN1c2ccccc2Sc2ccc(Cl)cc21	?	-66*!	-5%	10µM*	?
Cc1ccc(C=C(C#N)C(=O)c2ccccc2)cc1	.	-17	.	.	.
Cc1ccc(SCC(=O)NCC2CCCO2)cc1 (centres undefined)	-36%	-93*	1%	47%	-1%
Cc1ccc(/C=C/C(=O)Nc2ccc(S(N)(=O)=O)cc2)o1	-6%	25	7.9µM*	6%	-18%
CCCCNC(=O)N1CCCN(c2ccc(C#N)cn2)CC1	?	-65*	6%	18%	3%
CCOc1ccc(N2C(=O)CC(N(C)Cc3ccccc3)C2=O)cc1 (centres undefined)	9%	?	32µM*	-9%	3%
COc1ccc(NC(=O)c2ccc(S(=O)(=O)N3CCOCC3)cc2)c(OC)c1	4.7µM*	-17	3%	-4%	-2%
COc1ccccc1CNc1ncnc2ccc(-c3cccnc3)cc12	.	.	.	.	0%
O=C(c1ccc(NS(=O)(=O)c2ccc3[nH]c(=O)[nH]c3c2)cc1)N1CCN(c2ccccc2O)CC1	?	-9	-33%	3%	.
COc1cccc(/C=C/C(=O)c2ccc(NS(=O)(=O)c3ccc(C)cc3)cc2)c1	?	-70*	-4%	-28%	1%
CCOc1cc(NC(=O)c2ccccn2)c(OCC)cc1NC(=O)c1ccc(Cl)cc1	7%	-7	-24%	16%	8%
COc1ccc(CCN2C(=O)CCC2(C)c2nnnn2-c2ccc3c(c2)OCCO3)cc1OC (centres undefined)	.	-83*	.	.	.
COc1ccc(NC(=O)Cc2ccc(Cl)cc2)cc1NC(=O)c1ccco1	28%	-86*	-1%	.	3%
Cc1cc2c(c(=O)o1)C1O[C@](c3ccsc3)(Cc3cc(C#N)ccc31)O2	?	.	?	?	1%[12.9 µM]
O=C(COc1ccc(Cl)cc1)NCc1cn2cc(Cl)ccc2n1	14%	2	6%	0%	1%
Cc1ccc(C)c(N2CCN(C(=O)c3cc4cc5ccc(C)cc5nc4o3)CC2)c1	.	2	-10%	.	.
CNC(=O)C1C(=S)NC(N)=C(C#N)C1c1ccccc1 (centres undefined)	17%	-28	13%	.	?
O=C(CSCc1ccccc1)N/N=C/c1ccc(OCC(=O)N2CCCCC2)cc1	44%	-68*	-1%	-7%	3%
O=C(NCc1cccnc1)c1ccc(-c2ccc(F)c(F)c2)c2ccoc12	.	-85*	.	.	.
COC(=O)c1cccc(N2C(=O)C[C@](Sc3ccc(OC)cc3)(C(=O)N3CCCC3)[C@H]2c2ccc(OC)cc2)c1	.	-14	.	.	.
COc1ccc(NC(=O)c2c(NCc3ccc(OC)c(OC)c3OC)sc3c2CCC3)c(OC)c1	.	-1	40µM*	.	.
Cc1nc(SCC(=O)Nc2ccccc2Cl)c2c(C)c(C)sc2n1	?	?	-9%	5.2µM*	.
SMILES	Pf growth 96h	HCMV inh	Sm TGR inh	Pf growth 48h	FBPA Giardia inh
CC1CCC/C=C/C2CC(O)CC2C(O)/C=C/C(=O)O1 (centres undefined)	?	-100*	-6%	.	-1%
CCN1CCCC1CNC(=O)c1cc(NC(C)=O)c(N(C)C)cc1OC (centres undefined)	?	-68*	-25%	8%	-7%
CC(NC(=O)c1cccs1)C(c1cccs1)N1CCN(c2ccccc2)CC1 (centres undefined)	-6%	-8	0%	9.3µM*	-1%
O=C(/C=C/c1cccnc1)c1ccccc1O	-6%	-22	20µM*	-2%	1%
O=C(O)Cn1c(-c2ccccc2)nc2ccccc21	-100%	25	-15%	31%	-14%
CCC1CC=CC2C1C(=O)N(Cc1ccccc1)C2c1ccoc1 (centres undefined)	.	.	.	.	-15%
CCOC(=O)[C@]12Cc3cc(N(C)C)ccc3[C@H]1N(Cc1ccccc1)C(=O)c1ccccc12	.	-26	.	.	.
Nn1cnc2scc(-c3ccc(Cl)cc3)c2c1=O	5.2µM*	-31	-10%	4%	-14%
CCc1nnc(NC(=O)CSc2sc3c(O)cc(=O)[nH]c3c2C#N)s1	?	-1	35µM*	26%	?
CCc1ccc(C2=CC(c3cccc(Br)c3)n3nnnc3N2)cc1 (centres undefined)	.	-66*	25µM*	.	.
CC(=O)c1ccc(NC(=O)/C(=C\c2cccs2)NC(=O)c2ccco2)cc1	41%	169	.	10%	1%
CCOC(=O)c1sc(NC(=O)c2ccccc2)cc1C	?	28	2%	.	-7%
COc1ccc(OC)c(N(CC(=O)NCC2CCCO2)S(=O)(=O)c2ccccc2)c1 (centres undefined)	-9%	-63*	-20%	7%	-3%
COc1ccc(CN2CCN(c3ncc(C(=O)Nc4ccccc4)o3)C2=O)cc1	.	12	.	.	.
CC1CN(S(=O)(=O)c2cccc(C(=O)Nc3ccc(S(=O)(=O)Nc4ncccn4)cc3)c2)CC(C)O1 (centres undefined)	-4%	-34	-1%	?	13%
CCc1ccc(OCC(=O)NN2Cc3ccccc3C2=N)cc1	?	17	1%	17%	-3%
CCN(CC)S(=O)(=O)c1cccc(NC(=O)c2ccc(-n3nc(C)cc3C)cc2)c1	?	-83*	3%	?	4%
Cc1ccc(Nc2nc(-c3c(C)nc4ccccn34)cs2)cc1	10µM*	-101*	5%	12µM*	-24%
CC(=O)Nc1cc[n+](CC(=O)c2ccc(Cl)cc2)cc1	9.3µM*	-19	2%	?	5%
O=C1CSC(=S)N1c1cccc(O)c1	31%	-35	-6%	29%	0%
O=S1(=O)N[C@@H](Cc2ccccc2)COc2cccc(NCCCN3CCOCC3)c21	.	-11	.	.	.
Cc1ccc2c(c1)N(C(=O)CCC(=O)N1CCC(C(N)=O)CC1)CC(C)O2 (centres undefined)	13µM*	?	35%	-5%	2%
CN(C)c1ccc(CNC(=O)c2ccc3nc(CCc4ccccc4)oc3c2)cc1	.	16	1%	.	.
COc1cc(NC(=O)Cc2ccccc2)ccc1NC(=O)c1ccco1	?	-9	-5%	36%	-4%
